Results on 7 compounds are retold here after PubChem BioAssay (NCI).

Values joined by “and” are separate entries in the source; they are usually repeats but may differ in a detail not shown here. Equal values may be shown once. About 83,000 compounds went through this panel and 20% of them were active in at least one assay; those are over-represented in the sample as a whole.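 For each line, cells grew in 96-well plates with the test compound present at a single concentration for 48 hours.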 Unmarked numbers belong to inactive results. Active and inactive are the calls of the source. The calls were made as follows: active = growth percent below 10; inactive = the rest.

Assay in all cases: NCI-60 one-dose screen, 48 h (100 = growth as untreated, 0 = no growth, -100 = all killed)
Settings in all cases: 10 µM unless noted

For assay [1], the system named is HCT-15 colon.
Assay [2] deals with HT29 colon.
Assay [3] deals with SNB-75 CNS.
In assay [4] the test system is SNB-19 CNS.
For assay [5], the system named is U251 CNS.
In assay [6] the test system is PC-3 prostate.
For assay [7], the system named is SK-MEL-5 melanoma.
The test system of assay [8] is UACC-62 melanoma.
Assay [9] has as its system LOX IMVI melanoma.
Assay [10] relates to SK-MEL-28 melanoma.
The subject of assay [11] is SK-MEL-2 melanoma.
The subject of assay [12] is EKVX NSCLC.
Assay [13] relates to SN12C renal.
For assay [14], the system named is UO-31 renal.
In assay [15] the test system is TK-10 renal.
In assay [16] the test system is ACHN renal.
For assay [17], the system named is CAKI-1 renal.
Assay [18] concerns A498 renal.
For assay [19], the system named is HL-60(TB) leukemia.
Assay [20] concerns CCRF-CEM leukemia.

For `Cc1ccc(N2CCN(CCC#N)CC2)cc1`, the growth in assay [1] was 97.2%; in assay [2], 103%; in assay [3] it was 79.5%; in assay [4], 87.9%; in assay [5], 97.8%; in assay [6] it was 92.5%. For the same compound, the growth in assay [7] was 82%; in [8] it was 98.6%; in assay [9], 101%; in assay [10], 98.7%; in assay [11], 110%; in assay [12] it was 95.5%. In addition, the growth in assay [13] was 96%; in assay [14], 82.6%; in assay [15] it was 89.5%; in assay [16], 101%; in assay [17] it was 87.1%; in assay [18] it was 137%. The growth in assay [19] was 87%; in assay [20] it was 92%.

With `NC(=O)c1c(Br)c(Br)c(Br)c(Br)c1C(=O)O` (tested in a mixture with another compound), the growth in assay [1] was 92.8% and 106%; in [2], 106% and 103%; in assay [3], 115% and 95.8%; in [4], 96.6% and 104%; in assay [5], 95.4% and 96.2%; in assay [6] it was 90.8% and 86.6%. Also, the growth in assay [7] is 95.2% and 101%; in [8], 83.7% and 104%; in assay [9], 31.8% and 101%; in assay [10], 110% and 108%; in assay [11], 101% and 113%; in [12], 108% and 99.9%. The growth in [13] was 87.8% and 93.3%; in assay [14], 72.4% and 51.5%; in assay [15] it was 122% and 123%; in [16] it was 92.7% and 101%; in assay [17] it was 92.8% and 97.5%; in assay [18] it was 113%. In addition, the growth in [20] is 35.5% and 79.4%.

As for `OCCN=Cc1c[nH]c2ccccc12`, the growth in assay [1] was 105%; in assay [2], 102%; in assay [3] it was 75%; in assay [4] it was 101%; in assay [5], 103%; in [6], 90.5%. Further, the growth in assay [7] is 103%; in assay [8], 90.9%; in [9], 95.2%; in assay [10] it was 111%; in assay [11], 109%; in assay [12], 93.8%. Besides, the growth in assay [13] is 93.3%; in [14], 75.7%; in assay [15], 122%; in [16], 94.3%; in assay [17], 80.4%; in [18] it was 107%. Further, the growth is 101% in assay [19] and 114% in assay [20].

As to `CO/N=C1\CC[C@]2(C)[C@H]3CC[C@]4(C)C(=O)CC[C@H]4[C@@H]3C[C@@H]3SC(N)=N[C@@]32C1`, the growth in assay [1] is 93.8%; in [2], 93.2%; in assay [3], 97.1%; in assay [4], 104%; in assay [5], 105%; in assay [6] it was 85.4%. In addition, the growth in assay [7] was 101%; in assay [8], 79.7%; in [9] it was 98.1%; in [10], 94.5%; in [11], 96.5%; in [12], 91.8%. Moreover, the growth was 107% in [13]; 77.9% in [14]; 116% in [15]; 100% in assay [16]; 74.3% in assay [17]; 98.9% in assay [18]. Further, the growth is 91.9% in assay [19] and 98.7% in [20].

Consider `Cc1cc[c-]cc1.Fc1c[c-]c(-c2ccccn2)c(F)c1.[Pt+2].c1ccc([PH+](c2ccccc2)c2ccccn2)cc1`, for which the growth was 74.1% in assay [1]; 22.9% in assay [2]; 22.7% in assay [3]; 49.5% in assay [4]; 27% in assay [5]; 37.4% in [6]. The growth in assay [7] was 77.5%; in assay [8], 64.5%; in assay [9], 31.2%; in assay [10] it was 39.4%; in assay [11] it was 71.8%; in assay [12], 65.3%. In addition, the growth in assay [13] is 52.1%; in assay [14] it was 58.4%; in [15] it was 75.9%; in assay [16], 69%; in assay [17] it was 54.7%; in assay [18], 82.7%. Also, in assay [20], the growth was 19.9%.

Take `O=C1CN2CCC1CC2`: the growth in [1] is 97%; in assay [2], 99.5%; in assay [3] it was 102%; in [4], 104%; in [5] it was 101%; in [6], 104%. In addition, the growth in assay [7] was 103%; in [8], 104%; in [9] it was 104%; in assay [10], 119%; in [11] it was 101%; in [12], 109%. Also, the growth in [13] is 106%; in [14], 84.6%; in [15], 106%; in assay [16], 101%; in assay [17], 103%; in [19], 94%.

With `C[Se]/C=C1/C(=O)N(c2c(Cl)cccc2Cl)c2ccccc21`, the growth in assay [1] was 45.7%; in assay [2], 7.79% (active); in assay [3], -30.8% (active); in assay [4], 32.6%; in assay [5] it was 25.1%; in assay [6], 31.3%. Further, the growth in assay [7] is 38.9%; in assay [8] it was 27.8%; in assay [9] it was 17.7%; in assay [10], 8.1% (active); in assay [11] it was 51.1%; in [12], 24%. For the same compound, the growth in assay [13] was -35.7% (active); in [14], -96.5% (active); in assay [15], 11.6%; in assay [16], 30.1%; in assay [17] it was 2.44% (active); in assay [18], 11.5%. Moreover, the growth in [19] is -39.7% (active); in [20], 10.2%.
